Inconclusive results are not listed. Active and inactive are the calls of the source. Calls follow the shape of the dose curve; as a rule, active = well fitted inhibition curve with a large enough effect; inconclusive = small, poorly fitted or top-dose-only effect; inactive = flat fitted curve, though single readings scatter.
What was measured:
Assay in all cases: qHTS profiling for inhibitors of Plasmodium falciparum proliferation (AID 504749); also: nearly all actives have a fitted effect of over 60% in size
Settings in all cases: P. falciparum in erythrocytes, SYBR Green DNA, 72 h; series mostly up to 28.7 µM
[1] = tested on: DIV17
Procedure, shortened: (§1)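 Parasite proliferation within erythrocytes, 72 h exposure. Endpoint: SYBR Green I fluorescence after overnight lysis at room temperature. Controls: 0.29 uM artemisinin, DMSO.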

[2] = tested on: DIV30
Procedure, shortened: as §1

[3] = tested on: GB4
Procedure, shortened: as §1

[4] = tested on: PC26
Procedure, shortened: as §1

[5] = tested on: Dd2
Procedure, shortened: as §1

[6] = tested on: ECU
Procedure, shortened: as §1

[7] = tested on: FAB9
Procedure, shortened: as §1

[8] = tested on: HB3
Procedure, shortened: as §1

[9] = tested on: ICS
Procedure, shortened: as §1

[10] = tested on: JCK
Procedure, shortened: as §1

[11] = tested on: N140
Procedure, shortened: as §1

[12] = tested on: PAD
Procedure, shortened: as §1

[13] = tested on: PC15
Procedure, shortened: as §1

[14] = tested on: PC49
Procedure, shortened: as §1

[15] = tested on: SC27B
Procedure, shortened: as §1

[16] = tested on: TAB109
Procedure, shortened: as §1

[17] = tested on: TAB113
Procedure, shortened: as §1

[18] = tested on: TAB165
Procedure, shortened: as §1

[19] = tested on: P94_40
Procedure, shortened: as §1

Measured: Potency

COc1ccc2c(c1OC)C(=O)O[C@H]2[C@@H]1c2cc3c(cc2CCN1C)OCO3
inactive: [1] | [2] | [3] | [4]

C=C(C)[C@H]1CN[C@H](C(=O)O)[C@H]1CC(=O)O
inactive: [1] | [2] | [5] | [6] | [7] | [3] | [8] | [9] | [10] | [11] | [12] | [13] | [4] | [14] | [15] | [16] | [17] | [18]

CN1CCC(O)(c2ccc(F)cc2)C(C(=O)c2ccc(F)cc2)C1 (stereo unspecified)
inactive: [1] | [2] | [5] | [6] | [7] | [3] | [8] | [9] | [10] | [11] | [19] | [12] | [13] | [4] | [14] | [15] | [16] | [17] | [18]
